Results published in PubChem BioAssay (NCATS).
Results filed as inconclusive are left out. A number with no mark means an inactive call. The source made the active and inactive calls. The call rests on the fitted dose curve; in most records, active means well fitted cell-killing curve with a large enough effect; inconclusive means small, poorly fitted or top-dose-only effect, or effect the other way; inactive means no such curve, though single readings can be large or run the other way.

Assay: Viability qHTS for spleen associated tyrosine kinase inhibitor (SYKi) naive MV4-11 cells (AID 1963823); further: nearly all actives have a fitted effect of over 40% in size
Conditions: MV4-11 AML viability, CellTiter-Glo luminescence, 72 h; series mostly up to 45 µM; viability (% of control): at the top concentration
Outline: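 SYKi-naive MV4-11 AML cells, 500 per well, were exposed to library compounds for 72 hr at 37 C, 5% CO2. Viability was then read by CellTiter-Glo luminescence after 10 min at room temperature.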
Potency means the concentration at half of the fitted maximal effect.

Compound | viability (% of control) | Potency
CC1OC(OC2CCC3(C)C(CCC4(C)C3CC=C3C5CC(C)(C)CCC5(C(=O)OC5OC(CO)C(O)C(O)C5O)CCC34C(=O)O)C2(C)C)C(O)C(O)C1O (centres undefined) | 73.6% [at 17.3 µM] | –
O=C1NC2CCCCN2C12CCN(CCCN1c3ccccc3CCc3ccc(Cl)cc31)CC2 (centres undefined) | – | 10.3 µM (active)
Cc1ccc2c(Br)cc(Br)c(O)c2n1 | – | 16.8 µM (active)
CC(C)(C)c1ccc(S(=O)(=O)NCc2ccc(C(=O)Nc3cccnc3)cc2)cc1 | – | 0.231 µM (active)
CN(C)CCNC(=O)c1cccn2c(=O)c3cc4ccccc4cc3nc12 | – | 0.299 µM (active)
C=C1C(O)CC2C(C(=O)O)=COC(O[C@@H]3O[C@H](COC(=O)/C=C/c4ccc(O)cc4)[C@@H](O)[C@H](O)[C@H]3O)C12 (some centres undefined) | 91.5% [at 17.3 µM] | –
C#CCN(Cc1cc2c(=O)n(C)c(CN3CCN(C)CC3)nc2cc1Cl)c1ccc(C(=O)NCc2cccnc2)cc1 | 2.34% | –
C/C(=C\CCC(C)(C)O)CCO[C@@H]1O[C@H](CO[C@@H]2O[C@@H](C)[C@H](O)[C@@H](O)[C@H]2O)[C@@H](O)[C@H](O)[C@H]1O | 88.3% [at 17.3 µM] | –
C[C@]12CC[C@@H]3c4ccc(O[C@@H]5O[C@H](C(=O)O)[C@@H](O)[C@H](O)[C@H]5O)cc4CC[C@H]3[C@@H]1CCC2=O | 99.3% | –
CC(C)c1ccc(CO)cc1O[C@@H]1O[C@H](CO)[C@@H](O)[C@H](O)[C@H]1O | 73.2% | –
CC(C)=C[C@@H]1[C@H](CO[C@@H]2O[C@H](CO)[C@@H](O)[C@H](O)[C@H]2O)C1(C)C | – | 7.18 µM (active)
Cc1cc2c(N3CCCC3)nc(N3CCCC3)nc2n1C | – | 8.2 µM (active)
CC(=O)N[C@@H](CCCCN)C(=O)N(C)[C@@H](CC(C)C)C(=O)N[C@H](C(=O)N(C)[C@@H](Cc1ccccc1)C(=O)N[C@H](Cc1ccccc1)C(N)=O)C(C)C | 93.5% [at 4.97 µM] | –
CC(=O)N1CCN([C@H]2CCN(C(=O)N(C)[C@H](C)c3cc(C(F)(F)F)cc(C(F)(F)F)c3)[C@@H](c3ccc(F)cc3C)C2)CC1 | – | 14.6 µM (active)
C=C(C)[C@@H]1CC[C@]2(C(=O)O)CC[C@]3(C)C(CCC4[C@]5(C)C(CC[C@]43C)C(C)(C)[C@@H](O)[C@@H]5C(=O)O)C12 (some centres undefined) | 85.4% [at 17.3 µM] | –
CC(C)C[C@@H]1NC(=O)[C@@H](Cc2ccccc2)NC(=O)C(CCCCCC(=O)C2CO2)NC(=O)[C@@H]2CCCCN2C1=O (some centres undefined) | – | 0.0252 µM (active)
OC[C@H]1O[C@@H](OCc2ccccc2)[C@H](O)[C@@H](O)[C@@H]1O | 75.8% | –
CC1(CO)CCCC2(C)C1C(OC(=O)c1ccccc1)CC1C(=O)OCC12O (centres undefined) | 78% | –
C=C1C[C@]23C[C@@]1(O)CC[C@H]2[C@@]12C=C[C@H](O)[C@@](C)(C(=O)O1)[C@H]2[C@@H]3C(=O)O | 74.1% | –
Cc1cc(N2CCN(C(=O)Oc3ccc(-c4ccccc4)cn3)CC2)c2ccccc2n1 | – | 6.51 µM (active)

Compound | viability (% of control) | Potency
COc1ccc(CN2C(=O)C(=O)c3cc(S(=O)(=O)N4CCC[C@H]4COc4cccnc4)ccc32)cc1 | 90.3% | –
CC(O)/C=C/C1(O)C(C)C(O)C(O[C@@H]2O[C@H](CO)[C@@H](O)[C@H](O)[C@H]2O)CC1(C)C (some centres undefined) | 3.76% [at 17.3 µM] | –
CC1(C)O[C@@]2(C)CC[C@@H]1C[C@@H]2OC1OC(CO)C(O)C(O)C1O (some centres undefined) | 62.9% | –
CC(C)CC(c1c(O)c(C=O)c(O)c(C=O)c1O)C1CCC(C)(O)C2CC(C(C)(C)O)CCC12C (centres undefined) | 72.3% [at 17.3 µM] | –
OC[C@H]1O[C@@H](OCCc2ccc(O)cc2)[C@H](O)[C@@H](O)[C@@H]1O | 63.5% | –
O=C(CCCCC1CCCCC1)N1CCC(c2cnc[nH]2)CC1 | – | 13 µM (active)
CCN(CC)C(=O)C(c1ccccc1)N1CCN(c2ccc(NC(=O)c3ccccc3-c3cccnc3)cc2F)CC1 (centres undefined) | 65.8% | –
C[C@@H]1O[C@@H](O[C@H]2[C@H](O)[C@@H](O)[C@H](OC[C@H]3O[C@@H](OC(=O)[C@]45CCC(C)(C)C[C@H]4C4=CCC6[C@@]7(C)C[C@@H](O)[C@H](O)[C@@](C)(CO)C7[C@H](O)C[C@@]6(C)[C@]4(C)CC5)[C@H](O)[C@@H](O)[C@@H]3O)O[C@@H]2CO)[C@H](O)[C@H](O)[C@H]1O (some centres undefined) | 86.1% [at 9.25 µM] | –
CN(C)CCn1cc(S(=O)(=O)c2cccc(F)c2)c2cccnc21 | 59.2% | –
CC(C)C1C(OC(=O)/C=C/c2ccccc2)CC2(C)OC2CCC2(C)OC2C1O (centres undefined) | 5.87% | –
CC(=O)N1c2ccccc2C2(O)CC3C(=O)NC(CC(C)C)C(=O)N3C12 (centres undefined) | 91.3% | –
O=C1NC(=O)C(c2cn3c4c(cccc24)CCC3)C1c1c[nH]c2ccccc12 (centres undefined) | – | 0.92 µM (active)
COc1ccc(/C=C\C(=O)O)c(O[C@@H]2O[C@H](CO)[C@@H](O)[C@H](O)[C@H]2O)c1 | 48.4% | –
C=C1C(=O)OC2CC(C)C(CCC(C)=O)=CCC12 (centres undefined) | – | 8.2 µM (active)
CC1(O)CC(O)C2C(C(=O)O)=COC(OC3OC(CO)C(O)C(O)C3OC(=O)/C=C/c3ccc(O)cc3)C21 (centres undefined) | 81.9% [at 17.3 µM] | –
COc1cc(C2CC(=O)Nc3c2cc(Br)c2ccccc32)cc(OC)c1OC (centres undefined) | 83.5% | –
CC(C)(C)Nc1nc2cc(Cl)c(Cl)cc2nc1S(C)(=O)=O | – | 0.731 µM (active)
COc1ccc(/C=C/C(=O)O[C@H]2[C@@H]3C=CO[C@@H](O[C@@H]4O[C@H](CO)[C@@H](O)[C@H](O)[C@H]4O)[C@@H]3[C@@]3(CO)O[C@@H]23)cc1O | 88% [at 17.3 µM] | –
CN1CCc2cccc3c2[C@H]1Cc1ccc(O)c(O)c1-3 | – | 5.96 µM (active)
